Screening results (PubChem)
Most compounds without a hit are left out; they make up all but 3.8% or so of the library.
HSF1 activator – HSF-1 activators, primary screen, NIH3T3-HGL cells, MG132 stress, luminescence, single point; AID 504408, 2011; actives 1.7% (n = 300,000); NIH3T3-HGL HSF-1 luciferase reporter, 8 h; 100% = twice DMSO control signal; activation, % at 9 µM;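 active = mean replicate activation of at least 50% with a set share of replicates each reaching 50%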;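 also: 0% = median of the neutral control wells and 100% = twice that signal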
HSP90 refold inh – HSP90 inhibitors, primary screen, cell lysate, luminescence; Heat shock protein HSP 90 (rabbit reticulocyte lysate; luciferase refolding); Rabbit reticulocyte lysate, luciferase refolding luminescence, 3 h; inhibition, % at 5.6 µM; actives 0.91% (n = 290,000);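 active = inhibition above the screen-wide mean plus 3 SD, computed separately per campaign, cut at about 16% in these data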;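 also: 0% = DMSO wells and 100% = 60 µM geldanamycin wells; inhibitors lower the luminescence because luciferase stays unfolded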
HSF1 inhib – HSF1 inhibitors in luciferase reporter cells, primary screen, cell-based, NIH3T3, luminescence | NIH3T3-HGL HSE-luciferase, MG132-induced, luminescence 8 h; stronger effect = lower value | activity change, negative = inhibition, % at 7.5 µM (by protocol) | actives 0.77% (n = 300,000);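 active = more than half of replicate wells show activity change below -50%, luminescence cut by over half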;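 also: luciferase reports HSF-1 transcriptional activity via heat shock element; 0% = median of DMSO wells and -100% = zero luminescence signal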
Hsp70 activator – Hsp70 transcriptional activators, primary screen, cell-based, HeLa, Hsp70 promoter luciferase, luminescence, 10 µM; HeLa Hsp70 promoter luciferase reporter; scaled: vehicle 0, proteasome-inhibitor control 100%; actives 0.04% (n = 200,000); AID 1203, 2008; activation, % at 10 µM;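 active = activation above the mean across all tested compounds plus 3 SD, cutoff set per campaign, cut at about 5.5% in these data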;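 also: 100% = MG132 at 30 µM as the positive control and 0% = DMSO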
NALP1 inh – NALP1 inflammasome inhibitors in reconstituted yeast, colorimetric, S. cerevisiae, triplicate retest | S. cerevisiae NALP1/ASC/caspase-1 growth, X-gal OD620, 72 h | inhibition, % at 10 µM | actives 0.61% (n = 280,000); in the data active = inhibition mostly above about 24%, no sharp cut-off; inactive = mostly below about 32%
pCIP destab – p/CIP-EGFP fusion destabilizers, primary screen, fluorescence, F442A cells | 16 h | decrease of EGFP signal, % at 10 µM | actives 0.01% (n = 290,000) | AID 1984, 2009;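 active = EGFP signal decrease of at least 30% at 10 µM or well 3 SD below plate mean, unless failing retest; inactive = the rest, including hits failing retest or dose response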
* = called active by the depositor; x = no result given.

SMILES	HSF1 activator	HSP90 refold inh	HSF1 inhib	Hsp70 activator	NALP1 inh	pCIP destab
CC(C)(C)N(Cc1ccccc1)C(=O)COC(=O)CSc1ccc([N+](=O)[O-])cc1	1.0	x	-3.8	x	x	x
COc1ccc(CCNC(=O)CSc2nc3cc(Cl)ccc3o2)cc1OC	66.1*	5.2	24.6	0.1	18.4	-5.0
CCN(C(=O)c1cc2c(=O)n3cccc(C)c3nc2n1CCCOC)C1CCCCC1	-8.0	-2.8	1.0	x	21.3	4.8
Cc1cccc2nc(CSc3ccc(Cl)cc3)cn12	-3.6	-1.3	-4.7	0.2	-4.4	-11.5
Cc1cc(Cl)ccc1OCc1cn2cccnc2n1	94.3*	-4.8	77.8	0.4	3.9	4.3
O=[N+]([O-])c1cccc(-c2noc(-c3cccs3)n2)c1	57.1*	-6.0	42.7	x	-8.1	0.5
c1ccc2sc(Nc3nc4cc5c(cc4s3)OCO5)nc2c1	75.7*	4.2	36.9	-0.1	-3.4	-5.3
CCCOc1ccc(S(=O)(=O)n2cc(F)c(=O)[nH]c2=O)cc1	3.9	-3.1	-3.9	x	18.9	-5.3
Cc1cc(C)n(-c2nc3ccccc3nc2N2CCN(C(=O)c3ccccc3)CC2)n1	51.7*	-2.5	20.8	-0.4	3.6	3.0
CCOC(=O)N1CCC(N(CCN(C)C)C(=S)Nc2cccc(SC)c2)CC1	-24.9	2.7	-18.7	-0.2	4.2	-0.9
Cn1c(=O)c([N+](=O)[O-])c(Cl)c2ccccc21	-74.2	2.3	-72.8*	-0.1	-1.3	-7.6
COc1ccc(OC)c2c1C(=O)c1ccccc1C2=O	-2.2	-1.1	5.0	-0.1	25.3	-7.7
O=C(CCc1ccccc1)Nc1ccc2ccccc2n1	92.3*	-2.7	41.3	0.1	-7.5	-4.0
CS(=O)(=O)N1N=C(c2ccc(Br)cc2)CC1c1cccs1 (configuration not stated)	52.3*	0.4	28.3	-0.3	-6.4	-16.2
CSc1ccccc1NC(=O)C(=O)c1c[nH]c2ccccc12	61.5*	-3.0	27.0	-0.2	0.8	3.7
Cc1c(CC(=O)O)c(=O)oc2cc3occ(-c4ccc(F)cc4)c3cc12	4.7	-0.8	-3.0	x	9.0	-6.5
N#C/C(=C\c1ccc(F)c(Br)c1)C(=O)NC1CC1	-24.5	-4.3	-9.1	x	1.5	-15.9
O=C(Nc1ccc(Cl)cc1Cl)C1=Cc2ccccc2OC1	52.6*	2.2	31.8	0.6	4.6	-7.1
COc1ccc(Cn2c(C3CC3)nc3ccc(NC(=O)C4CC4)cc3c2=O)cc1	70.1*	-1.7	48.8	0.4	20.4	-2.9
COc1cc(C(=O)Nc2ccc(Nc3ccccc3)cc2)cc(OC)c1OC	57.9*	0.1	25.2	x	0.0	6.9
CCC(=O)NC(=S)Nc1ccc(NC(=O)COc2ccc(Cl)cc2Cl)cc1	52.7*	1.1	30.9	0.1	-3.4	-3.5
Cc1nonc1NC(=O)CSc1nc(CCC2CCCC2)nc2ccccc12	8.0	4.7	9.9	x	x	14.9
C/C(CC(=O)Nc1cccc(Cl)c1Cl)=N\NC(=O)c1ccccc1N	55.4*	1.5	25.4	0.2	-24.0	2.0
Cc1ccc(C(=O)Nc2ccc3ccccc3n2)cc1	58.3*	7.0	26.4	x	18.3	6.3
CC(NC(=O)Cc1ccc(NS(=O)(=O)c2cccc(C(F)(F)F)c2)cc1)c1ccccn1 (configuration not stated)	17.1	-0.5	0.9	x	15.3	-12.8
O=C(CNC(=O)c1cccc(Cl)c1)N/N=C/C=C/c1ccccc1	5.9	-0.8	-7.5	-0.1	16.4	-8.0
O=C(Nc1ccc2ccccc2n1)c1ccccc1Br	70.9*	0.9	34.0	x	8.0	-1.1
